Source: PubChem (The Scripps Research Institute Molecular Screening Center)
The list is not random: actives were taken first. Their share in the collection is about 4.1%.
hcDAF12 agonist = activators of H. contortus DAF-12 nuclear receptor | actives 1.4% (n = 370,000) | HEK293 hcDAF-12 lit1-tk-luc reporter, luminescence; 0% DMSO, 100% Δ7-dafachronic acid | activation, % at 6.8 µM | AID 652067;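 active means activation above the mean of all tested compounds plus 3 SD, cut at about 5.5% in these data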;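 further: 100% = response to 3 µM Δ7-dafachronic acid high control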
ssDAF-12 act = activators of S. stercoralis DAF-12 nuclear receptor; actives 1% (n = 370,000); HEK293 ssDAF-12/GRIP1 lit1-tk-luc reporter, luminescence; % of 3 µM dafachronic acid response; activation, % at 6.8 µM; AID 652126;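 active means activation above the mean over all tested compounds plus 3 SD, cut at about 0.9% in these data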;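 further: 0% = DMSO-only wells and 100% = 3 µM delta7-dafachronic acid wells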
DAX1 inh-1 = inhibitors of human orphan nuclear receptor DAX1 (NR0B1). P51843. inhibition, % at 6.75 µM. HEK293 Gal4-DAX1 luciferase reporter, luminescence. actives 0.99% (n = 340,000);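 active means inhibition above the mean over all tested compounds plus 3 SD, cut at about 4.2% in these data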;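 further: 0% = DAX1-transfected cells with DMSO and 100% = empty-vector control cells with DMSO; inhibition shows as a rise in luminescence from relieved DAX1 repression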
Target sequence (P51843 207-470 limits assumed): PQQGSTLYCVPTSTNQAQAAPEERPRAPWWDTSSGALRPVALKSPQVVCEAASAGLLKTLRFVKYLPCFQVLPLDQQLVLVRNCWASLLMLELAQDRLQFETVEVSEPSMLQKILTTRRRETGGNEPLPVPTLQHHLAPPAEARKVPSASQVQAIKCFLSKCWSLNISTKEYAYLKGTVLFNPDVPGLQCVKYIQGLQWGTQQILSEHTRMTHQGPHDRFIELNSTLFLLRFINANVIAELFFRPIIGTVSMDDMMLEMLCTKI
DAX1 inh-2 = inhibitors of DAX1 repression of SF-1 activated StAR promoter; HEK293T StAR-luciferase reporter, SF-1/DAX-1 repression relief; inhibition, % at 6.8 µM; actives 1.1% (n = 370,000);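 active means inhibition above the mean over all tested compounds plus 3 SD, cut at about 3.6% in these data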;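 further: 0% = DAX-1 cells with DMSO and 100% = cells lacking DAX-1 with DMSO; higher inhibition means more luminescence from relief of DAX-1 repression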
hgDAF-12 ag = agonists of H. glycines DAF-12 nuclear receptor; HEK293 GAL4-hgDAF12 UAS-luciferase reporter, agonist luminescence; normalized to butyrate control; activation, % at 6.8 µM; actives 1.8% (n = 370,000);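 active means activation above a cutoff set at the mean of all screened compounds plus 3 SD, cut at about 10% in these data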;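 further: 0% = DMSO wells and 100% = sodium butyrate wells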
Active calls of the source: *; x = not tested or not shown; ! = a repeat was not active.

SMILES	hcDAF12 agonist	ssDAF-12 act	DAX1 inh-1	DAX1 inh-2	hgDAF-12 ag
CN1C(=O)[C@@]2(O[C@H]3C=CC=CN3C3=C2C(=O)CCC3)c2cc([N+](=O)[O-])ccc21	3.0	0.0	x	-0.8	1.2
O=C(N=C1N(Cc2ccccc2)[C@@H](Cc2ccccc2)[C@]2(C=C3CCCCC3n3c(=O)n(-c4ccccc4)c(=O)n32)N1C(=O)OCc1ccccc1)c1ccccc1 (stereo partly drawn)	-0.6	-0.9	x	-0.1	1.3
Cc1ccc(COc2ccc3c(c2)OCO3)cc1	0.6	0.2	1.0	0.7	9.9
CCC(=O)NC(c1ccc(N(C)C)cc1)c1c(O)ccc2ccccc12 (stereo not drawn)	6.3*	-0.5	0.2	0.3	1.5
O=C(COC(=O)Cc1c(Cl)cccc1Cl)NCc1ccccc1	-1.5	-1.0	0.6	-0.4	0.1
Cc1ccc(-c2nc(N3CCN(C)CC3)c3ccccc3n2)cc1	6.3*	0.3	0.8	-0.4	4.9
CNC(=O)c1c(Cl)cnn1-c1ccc(C)cc1	3.0	0.2	0.5	1.5	11.8*
COc1ccc(-c2noc(-c3ccccc3Cl)n2)cc1OC	2.0	-0.8	5.1*	2.7	7.4
O=C(Nc1nccs1)c1ccc(COc2ccccc2)o1	2.0	-0.4	2.7	1.5	11.0*
C=CCc1c(C)nc2c(-c3ccccc3)cnn2c1N1CCOCC1	5.6*	0.0	4.0	2.7	10.4
Cc1ccc(/C=C/C(=O)c2ccc(O)cc2)cc1	1.5	-0.9	4.4*	0.1	11.0*
COC(=O)C[C@H]1CC[C@@H]2[C@H](COc3ccc(NC(=O)c4cccc(F)c4)cc3C(=O)N2C)O1	0.9	-0.7	x	-0.5	-1.3
O=C(c1cnc2nc3ccccc3n2c1)c1cc(F)ccc1O	5.6*	0.1	0.4	3.1	7.5
Cc1ccc(/C=N/N=C2\SCC(=O)N2CC2CC2)cc1	-2.7	-1.3	0.2	0.3	-1.7
COc1ccc(-c2noc(-c3ccoc3C)n2)cc1	5.3	1.7*	7.5*	4.0*	11.4*
C=CCOC(=O)C1=C(C)NC(SCC(=O)NC(=O)OCC)=C(C#N)C1c1cccnc1 (stereo not drawn)	-1.7	-1.3	5.3*!	-0.1	-0.7
C=CCSc1nnc(NC(=O)c2ccc3c(c2)OCCO3)s1	1.2	-1.0	1.4	3.9*	5.0
CCN(CC)CCNC(=O)c1ccc(NC(=O)c2cccc(S(=O)(=O)N3CCc4ccccc43)c2)cc1	-1.5	-1.5	0.1	3.9*	1.1
COc1cc(C(NC(=O)C(F)(F)F)C2CCCC=C2c2ccccc2)cc(OC)c1OC (stereo not drawn)	-0.1	-1.2	x	-0.4	0.6
CCOC(=O)CN1CCCc2nc(C)c(C)cc21	1.4	-0.9	x	-0.2	1.4
CN1C(=O)c2cc(NC(=O)Nc3ccccc3)ccc2OC[C@H]2O[C@@H](CC(=O)Nc3cc(F)ccc3F)CC[C@@H]21	-5.5	-0.6	x	0.1	3.0
Cc1nc2cc(NC(=O)NCc3ccc4c(c3)OCO4)ccc2o1	-1.7	-1.5	1.3	0.1	2.9
CCOC(=O)NN1C(=O)c2ccccc2NC1c1ccc(OC)c(OC)c1 (stereo not drawn)	0.0	-2.1	4.6*	-0.3	-0.7
O=C(CCc1nnc(Cc2cccc(C(F)(F)F)c2)o1)NC1CC1	-0.3	-0.3	0.4	0.3	0.2
CC(=O)O[C@@H]1C=C[C@@H](C#Cc2ccc(C(C)(C)C)cc2)O[C@@H]1COC(=O)NCc1ccccc1	-1.7	-0.8	x	-1.2	-1.6
SMILES	hcDAF12 agonist	ssDAF-12 act	DAX1 inh-1	DAX1 inh-2	hgDAF-12 ag
CN(C)c1ccc(NC(=O)c2ccc3nsnc3c2)cc1	1.9	-0.4	0.8	3.0	11.2*
Nc1[nH]c(C(=O)c2ccc(Br)cc2)c(-c2ccc(Br)cc2)c1C(=O)NCc1cccc2ccccc12	-0.5	-1.5	x	0.1	-0.5
O=[N+]([O-])c1ccc(Cn2ccc3ccc(-c4ccc5ccn(Cc6ccccc6)c5c4)cc32)cc1	0.0	-0.2	x	-1.4	0.8
O=C(Cn1nc(-c2ccccc2)ccc1=O)NCCc1cccc(F)c1	-2.3	-1.6	x	-0.5	1.5
Cc1[nH]c2ccccc2c1CC(=O)Nc1ccc(Nc2cccnc2)c(-c2cc(F)cc(F)c2)c1	-0.2	-0.3	x	-0.9	-5.3
COc1ccc(-c2nnn(CC(=O)N(CCCN3CCOCC3)C(C(=O)NC3CCCC3)c3ccco3)n2)cc1 (stereo not drawn)	-0.9	-1.1	5.2*	-0.2	-2.4
Cc1ccc(C(=O)N/N=C/c2c[nH]c3ccccc23)o1	6.4*	0.0	0.0	0.1	7.1
Cc1cccc(C)c1-n1nnnc1C1(C)CCC(=O)N1CCCN1CCOCC1 (stereo not drawn)	1.9	-1.1	x	1.6	1.6
Clc1ccc(-n2nnnc2CN2CCOCC2)cc1	-0.2	-1.4	6.0*	-0.7	-0.6
COc1ccc(CC(=O)OCC(=O)Nc2ccc(C(=O)Nc3ccc(OC)cc3)cc2)cc1	-1.9	-1.5	4.2*	0.2	-1.0
O=C(NC1CCN(Cc2ccccc2)CC1)c1[nH]c(C(F)(F)F)nc1-c1ccccc1	-1.4	-1.4	x	0.8	-1.2
CCOC(=O)N1CCN(C(=O)C[C@H]2C(=O)N(Cc3ccc(OC)cc3)C3=CCCC[C@@]32C(=O)OCC)CC1	-2.6	-1.3	x	-1.1	-2.3
Clc1ccccc1C1CC(c2ccccc2)=Nc2ccccc2N1 (stereo not drawn)	1.6	-0.6	4.8*	1.1	7.8
CCC[C@H]1[C@@H](OC(=O)NCCc2ccccc2)CC[C@@]23CCCN2C(=O)CCC[C@@H]13	0.0	-1.7	x	x	-3.9
COc1ccc(S(=O)(=O)N(C)C[C@@H]2OCc3cn(nn3)CCCC(=O)N([C@H](C)CO)C[C@H]2C)cc1	0.8	-1.4	x	3.7*	0.0
COc1cccc(NC(=O)COC(=O)Cc2ccc(Cl)cc2)c1	-0.2	0.0	0.7	0.7	0.2
Cc1cn(CC(=O)NCc2ccc(N(C)C)cc2)c(=O)[nH]c1=O	0.1	-0.8	-1.1	-0.5	-2.5
Cc1cc(C)nc(-n2ncc3c2CCCC3=O)n1	-2.7	-1.0	5.4*	-0.1	-0.2
CCCN1C(=O)c2[nH]nc(-c3ccccc3)c2C1c1ccc(Br)cc1 (stereo not drawn)	-1.1	-0.6	x	-0.6	-0.6
CCN(CC)S(=O)(=O)c1ccc(-c2csc(C)n2)cc1	-1.4	-0.9	6.5*	0.5	-1.3
O=C(CCS(=O)(=O)c1ccccc1)NCCS(=O)(=O)c1ccccc1	-0.6	-1.1	0.4	0.2	1.1
O=C(c1cc(F)ccc1F)N(Cc1ccccn1)CC1CCCO1 (stereo not drawn)	-1.3	-1.9	x	-0.5	0.6
Clc1ccc(-c2nnc3n2CCCC3)cc1Cl	-0.6	-1.2	0.2	0.7	0.5
COC(=O)[C@H](CCSC)NC(=O)Cn1cnc(C(=O)Nc2ccc(C)c(C)c2)n1	5.7*	-0.5	1.8	2.7	10.8*
Cc1ccnc(NC(=O)CCCNC(=O)c2ccc(Cl)cc2)c1	1.2	-0.1	0.8	4.0*	8.5
N#Cc1cc(Nc2c(N)nc[nH]c2=O)c([N+](=O)[O-])cc1C#N	6.0*	0.1	-0.1	-0.2	2.7
COc1ccc(/C=C2\Oc3cc(OCC(=O)N4CCC[C@H]4C(=O)O)ccc3C2=O)c(OC)c1	x	x	6.7*	x	x
